Results on 8 compounds are retold here after PubChem BioAssay (Tox21).

Records with an inconclusive call do not appear. Active and inactive are the calls of the source. Unless noted, calls follow the shape of the full dose curve.

The nature of assay [1]: Nuclear factor erythroid 2-related factor 2/antioxidant responsive element (Nrf2/ARE) small molecule agonists: qHTS cell viability counter screen in human keratinocytes (AID 1919968; active = well fitted curve in the direction sought with a large enough effect in the repeat runs; an effect the other way counts as inactive or inconclusive; also: nearly all actives have a fitted effect of over 55% in size; also: potency is read from the fitted curve at half-maximal effect). In outline: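 In human HaCaT keratinocytes stably expressing an ARE-driven luciferase, compound exposure lasted 23 h at 37 C under 5% CO2. Viable cells are quantified with a protease-based fluorogenic reagent (CellTiter-Fluor) read 1 h after addition.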

Assay [2] can be described thus: Nuclear factor erythroid 2-related factor 2/antioxidant responsive element (Nrf2/ARE) small molecule agonists: luciferase reporter gene qHTS assay in human keratinocytes (AID 1919969). Also: nearly all actives have a fitted effect of over 35% in size.
In assay [3] the target is Gonadotropin-releasing hormone receptor (Homo sapiens) (UniProt P30968). Briefly: Human gonadotropin-releasing hormone receptor (GnRHR) small molecule agonists, calcium flux assay in GnRHR-HEK293 cells (AID 1920063). Also: nearly all actives have a fitted effect of over 35% in size. The method in brief:
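Intracellular calcium rise is the read-out: engineered human GnRHR HEK293 cells, dye-loaded, are exposed to DMSO-dissolved compounds and fluorescence at Ex/Em 480/540 is tracked for 3 min.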
(Calcium flux is commonly read through the fluorescence of an indicator in the cells.)

Assay [4] deals with KiSS-1 receptor (Homo sapiens) (UniProt Q969F8). The experiment in a line: Human kisspeptin (KISS1R) small molecule agonists, calcium flux assay in KISS1R-HEK293 cells (AID 1920064; active = well fitted curve in the direction sought with a large enough effect in the repeat runs; an effect the other way counts as inactive or inconclusive). The method in brief: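 Concentration-response testing used 15 concentrations in triplicate on human KISS1R-expressing HEK293 cells. Calcium-dependent fluorescence (Ex/Em 480/540) was followed kinetically for 3 min after compound transfer.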

Assay [5] in a line: p53 small molecule agonists, cell-based qHTS assay with human liver microsomes (AID 1963577). In outline: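 Fluorescence of the beta-lactamase reporter in p53RE-bla cells, detected with LiveBLAzer substrate (2 h, room temperature, dark), served as the read-out after 16 h compound exposure at 37 C with human liver microsomes and NADPH, each 0.5 mg/mL final.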
Assay [6] in a line: p53 small molecule agonists, cell-based qHTS assay with rat liver microsomes (AID 1963578). The method in brief:
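Cells carrying a p53 response element–beta-lactamase reporter were plated and rested 5 h, then dosed with compound in DMSO plus rat liver microsomes and NADPH, each at 0.5 mg/mL final. After 16 h at 37 C, LiveBLAzer substrate was added for 2 h.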
(qHTS replaces the single test concentration by a dilution series.)

Assay [7] can be described thus: p53 small molecule agonists, cell-based qHTS assay with rat liver microsomes: qHTS cell viability counter screen (AID 1963580). Also: nearly all actives have a fitted effect of over 45% in size. Also: potency is read from the fitted curve at half-maximal effect. The method in brief:
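Luminescent ATP readout (CellTiter-Glo, 30 min at room temperature) reports viability of p53RE-bla HCT-116 cells after 16 h at 37 C with test compounds under metabolic activation by rat liver microsomes and NADPH at 0.5 mg/mL final each.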

Assay [8] in a line: p53 small molecule agonists, cell-based qHTS assay: qHTS cell viability counter screen (AID 1963581). Also: nearly all actives have a fitted effect of over 45% in size. In outline:
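Luminescence from CellTiter-Glo, reflecting ATP content, serves as the cytotoxicity measure; it is taken after the 2 h reporter substrate step in HCT-116 p53RE-bla cells dosed for 16 h at 37 C.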

Assay [9] in a line: p53 small molecule agonists, cell-based qHTS assay (AID 1963582; active = well fitted activation curve with a large enough effect in the signal ratio in the repeat runs, not every such curve was filed as active; the % refers to the signal ratio). In outline:
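After plating, p53RE-bla cells sat 5 h in the incubator; compounds or DMSO vehicle were pinned in; a 16 h incubation at 37 C followed; FRET substrate was added and, 2 h later at RT, fluorescence was measured.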

Assay [10] has as its target 5-hydroxytryptamine receptor 2A (Homo sapiens) (UniProt P28223). The experiment in a line: 5-hydroxytryptamine receptor 2A (HTR2A) small molecule antagonists, cell-based qHTS assay (AID 1963586). Also: nearly all actives have a fitted effect of over 45% in size. The method in brief:
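CHO cells stably expressing human HTR2A were plated for 18 h at 37 C, then loaded with calcium dye for 1 h. Compounds were preincubated 5 min at room temperature before DOI (4 nM solution) was added. Kinetic fluorescence was read for 3 min.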

The target is the same in assay [11]. Briefly: 5-hydroxytryptamine receptor 2A (HTR2A) small molecule agonists, cell-based qHTS assay (AID 1963587). Also: nearly all actives have a fitted effect of over 30% in size. The method in brief:
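HTR2A-CHO cells, plated 18 h at 37 C/5% CO2, dye-loaded 1 h at 37 C; compounds in DMSO added by pin tool (agonist mode). Intracellular calcium flux read as kinetic fluorescence on FDSS over 2 min at 1 s intervals.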

The target in assay [12] is Muscarinic acetylcholine receptor M1 (Homo sapiens) (UniProt P11229). The experiment in a line: Cholinergic receptor muscarinic 1 (CHRM1) small molecule antagonists, cell-based qHTS assay (AID 1963588). Also: nearly all actives have a fitted effect of over 40% in size. Also: potency is read from the fitted curve at half-maximal effect. The method in brief: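 Compounds were tested at 15 concentrations in three independent runs. Dye-loaded CHRM1-CHO cells were exposed 5 min at room temperature before stimulation by acetylcholine added at 50nM. Intracellular calcium was read kinetically on FDSS for 3 min.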

For assay [13] the target is unchanged. The experiment in a line: Cholinergic receptor muscarinic 1 (CHRM1) small molecule agonists, cell-based qHTS assay (AID 1963589). Also: nearly all actives have a fitted effect of over 35% in size. The method in brief:
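Fluorescent calcium dye reports M1 activation in stably transfected CHO cells. Compounds, 15 concentrations, added after 1 h dye loading at 37 C; kinetic reading at 1 sec intervals.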

A short description of assay [14]: cAMP Responsive Elements (CRE) small molecule agonists, cell-based qHTS assay (AID 1963590). The method in brief: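 Compound exposure lasted 3 h at 37 C/5% CO2 in CRE-bla HEK 293T cells grown in assay medium with 10% dialyzed FBS and 25 mM HEPES. Reporter signal came from LiveBLAzer B/G FRET substrate, 2 h, room temperature.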
The nature of assay [15]: cAMP Responsive Elements (CRE) small molecule antagonists, cell-based qHTS assay (AID 1963591; active = well fitted inhibition curve with a large enough effect in the signal ratio in the repeat runs, not every such curve was filed as active; the % refers to the signal ratio). The method in brief:
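Stimulation used NKH477 at a final 0.25 uM for 3 h in compound-treated CRE-bla HEK293T cells, seeded 18 h beforehand. Reporter activity was measured with LiveBLAzer B/G FRET substrate after 2 h at room temperature.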

Assay [16] concerns the target Beta-2 adrenergic receptor (Homo sapiens) (UniProt P07550). The experiment in a line: Adrenergic beta2 receptor (ADRB2) small molecule antagonists, cell-based qHTS assay (AID 1963592). Also: series mostly up to about 92 µM; nearly all actives have a fitted effect of over 50% in size. The method in brief: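 Assay format: CHO-ADRB2 cells, 18-20hr seeding at 37C/5% CO2, then compound plus 1nM isoproterenol agonist mix for 0.5hr RT. Homogeneous time-resolved fluorescence cAMP detection after 1hr, expressed as 665/615 nm ratio.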

Assay [17] deals with D(2) dopamine receptor (Homo sapiens) (UniProt P14416). Briefly: Dopamine D2 receptor (DRD2) small molecule antagonists, cell-based qHTS assay (AID 1963595; active = well fitted inhibition curve with a large enough effect in the signal ratio in the repeat runs, with a control signal flat; the % refers to the signal ratio). The method in brief: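 HEK293 cells stably expressing DRD2, preincubated with 0.1 mM Ro20-1724 and compounds 10 min, were stimulated with 200 nM NKH477 plus 12 nM quinpirole for 30 min at room temperature; cAMP measured by HTRF (665/620 nm).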

A short description of assay [18]: p53 small molecule agonists, cell-based qHTS assay with human liver microsomes: qHTS cell viability counter screen (AID 1963579). Also: nearly all actives have a fitted effect of over 45% in size. The method in brief: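 Cytotoxicity counter screen: p53RE-bla, 4,000 cells/well; 5 h settle, 37 C/5% CO2; cpd + HLM 0.5 mg/mL + NADPH 0.5 mg/mL (final); 16 h, 37 C; CellTiter-Glo, 30 min RT, luminescence.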
Assay [19] concerns the target D(2) dopamine receptor (Homo sapiens) (UniProt P14416). The experiment in a line: Dopamine D2 receptor (DRD2) small molecule agonists, cell-based qHTS assay (AID 1963594). Also: nearly all actives have a fitted effect of over 35% in size. The method in brief: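 HEK293 cells stably expressing DRD2 were cultured 24 h at 37 C, then given Ro20-1724 (0.1 mM final) and compounds for 10 min at room temperature. NKH477 (200nM) was then added for 30 min. cAMP was read by HTRF.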

A short description of assay [20]: G protein-coupled receptor (GPCR) small molecule agonists, calcium flux assay: HEK293 wild type cell line counter screen (AID 1920065). The method in brief: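 Fluorescence intensity signals activation. After overnight (18 h) culture and a 1 h calcium dye load at 37 C, compounds are added by pin tool and the plate read at 480/540 nm for 3 min in 1 s steps.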

Sequence of D(2) dopamine receptor (Homo sapiens) (P14416 whole entry, looked up): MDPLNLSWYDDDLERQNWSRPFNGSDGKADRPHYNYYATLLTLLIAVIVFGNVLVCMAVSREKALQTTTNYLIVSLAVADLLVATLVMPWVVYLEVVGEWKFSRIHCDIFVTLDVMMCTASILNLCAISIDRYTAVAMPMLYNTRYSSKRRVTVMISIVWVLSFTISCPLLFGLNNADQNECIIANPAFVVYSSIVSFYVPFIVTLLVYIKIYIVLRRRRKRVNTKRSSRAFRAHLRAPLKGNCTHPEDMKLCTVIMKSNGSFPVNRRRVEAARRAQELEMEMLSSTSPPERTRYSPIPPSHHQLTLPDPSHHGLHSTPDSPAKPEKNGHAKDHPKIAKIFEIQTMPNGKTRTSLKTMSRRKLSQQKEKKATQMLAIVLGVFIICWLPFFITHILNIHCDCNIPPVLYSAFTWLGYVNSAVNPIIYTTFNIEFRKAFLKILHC
Sequence of KiSS-1 receptor (Homo sapiens) (Q969F8 whole entry, looked up): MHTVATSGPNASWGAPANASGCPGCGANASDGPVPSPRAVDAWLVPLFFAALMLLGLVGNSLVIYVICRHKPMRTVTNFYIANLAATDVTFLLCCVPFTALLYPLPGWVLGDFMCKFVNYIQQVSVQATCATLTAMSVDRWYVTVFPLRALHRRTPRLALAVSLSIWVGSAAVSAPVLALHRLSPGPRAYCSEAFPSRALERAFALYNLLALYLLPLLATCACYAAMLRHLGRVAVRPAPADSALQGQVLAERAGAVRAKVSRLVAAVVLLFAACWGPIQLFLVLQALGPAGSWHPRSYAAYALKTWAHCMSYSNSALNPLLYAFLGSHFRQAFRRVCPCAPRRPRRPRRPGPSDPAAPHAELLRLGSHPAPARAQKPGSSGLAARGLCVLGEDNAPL
Sequence of Beta-2 adrenergic receptor (Homo sapiens) (P07550 whole entry, looked up): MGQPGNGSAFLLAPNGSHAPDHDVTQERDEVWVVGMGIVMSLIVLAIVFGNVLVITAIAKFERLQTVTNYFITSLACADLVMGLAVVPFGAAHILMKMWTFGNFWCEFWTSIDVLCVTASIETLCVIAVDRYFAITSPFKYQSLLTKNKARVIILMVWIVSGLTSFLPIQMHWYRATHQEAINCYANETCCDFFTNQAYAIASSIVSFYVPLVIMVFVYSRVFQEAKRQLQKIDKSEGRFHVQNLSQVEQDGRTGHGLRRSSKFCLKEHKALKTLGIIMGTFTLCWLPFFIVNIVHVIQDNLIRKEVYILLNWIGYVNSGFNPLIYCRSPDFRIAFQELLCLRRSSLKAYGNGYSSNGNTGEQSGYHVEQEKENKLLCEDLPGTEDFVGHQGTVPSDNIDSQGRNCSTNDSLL
Sequence of 5-hydroxytryptamine receptor 2A (Homo sapiens) (P28223 whole entry, looked up): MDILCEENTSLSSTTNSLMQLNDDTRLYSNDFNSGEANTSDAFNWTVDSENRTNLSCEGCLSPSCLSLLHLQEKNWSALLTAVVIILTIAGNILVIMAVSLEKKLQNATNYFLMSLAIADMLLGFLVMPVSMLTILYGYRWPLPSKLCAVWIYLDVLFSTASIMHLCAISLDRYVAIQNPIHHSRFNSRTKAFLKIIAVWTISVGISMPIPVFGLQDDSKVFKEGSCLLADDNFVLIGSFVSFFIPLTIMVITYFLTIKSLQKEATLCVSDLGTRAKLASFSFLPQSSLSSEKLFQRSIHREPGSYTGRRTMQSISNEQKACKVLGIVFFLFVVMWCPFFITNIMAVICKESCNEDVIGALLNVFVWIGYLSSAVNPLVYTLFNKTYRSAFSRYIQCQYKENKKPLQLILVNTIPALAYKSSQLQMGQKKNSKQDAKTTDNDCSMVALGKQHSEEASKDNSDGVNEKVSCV
Sequence of Muscarinic acetylcholine receptor M1 (Homo sapiens) (P11229 whole entry, looked up): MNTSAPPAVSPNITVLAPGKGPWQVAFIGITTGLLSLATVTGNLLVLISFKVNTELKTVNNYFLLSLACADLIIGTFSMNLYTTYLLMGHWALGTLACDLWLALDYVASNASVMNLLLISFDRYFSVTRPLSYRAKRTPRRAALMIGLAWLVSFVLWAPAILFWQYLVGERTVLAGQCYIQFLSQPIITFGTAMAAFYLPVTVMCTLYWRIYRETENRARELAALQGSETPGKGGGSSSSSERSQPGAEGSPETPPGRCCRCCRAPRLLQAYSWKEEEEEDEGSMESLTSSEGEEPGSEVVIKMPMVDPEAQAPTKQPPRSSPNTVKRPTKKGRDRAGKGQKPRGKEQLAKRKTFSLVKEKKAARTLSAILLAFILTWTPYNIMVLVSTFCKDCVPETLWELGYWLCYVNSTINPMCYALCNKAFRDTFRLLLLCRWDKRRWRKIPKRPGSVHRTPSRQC
Sequence of Gonadotropin-releasing hormone receptor (Homo sapiens) (P30968 whole entry, looked up): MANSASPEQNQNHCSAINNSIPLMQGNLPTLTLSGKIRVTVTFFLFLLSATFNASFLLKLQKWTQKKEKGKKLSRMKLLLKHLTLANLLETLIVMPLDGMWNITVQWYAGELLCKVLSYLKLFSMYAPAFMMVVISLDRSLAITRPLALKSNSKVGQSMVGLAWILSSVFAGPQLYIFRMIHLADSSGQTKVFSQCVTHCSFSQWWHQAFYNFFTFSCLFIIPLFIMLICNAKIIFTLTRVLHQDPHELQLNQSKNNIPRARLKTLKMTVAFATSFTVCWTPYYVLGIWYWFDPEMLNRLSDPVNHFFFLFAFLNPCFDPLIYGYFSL

For the compound `COc1cc(O)cc(O)c1`, the Potency entry in assay [1], in assay [2], in [3], in [5], in assay [6] and in assay [7] was “inactive” throughout. Moreover, the Potency entry in assay [8], in assay [9], in assay [10], in assay [11], in [12] and in [13] was “inactive” each time. For the same compound, the Potency entry in assay [14], in assay [15], in [16] and in assay [17] was “inactive” in each case. In [4], the outcome was inactive.
On to `CC(C)(O)c1ccc(CNC(=O)c2cccnc2Oc2ccc3nonc3c2)cc1`, for which the Potency entry in [1], in assay [2], in assay [3], in assay [5], in assay [18] and in [7] was “inactive” each time. For the same compound, the Potency result in assay [8], in [9], in assay [10], in assay [11], in [12] and in assay [13] was “inactive” in each case. The Potency result in assay [16] and in [17] was “inactive” each time. Also, in [4], the outcome was inactive.
`CCCCCCCCc1ccc(S(=O)(=O)O)cc1`: the Potency entry in assay [1], in [2], in assay [3], in [5], in assay [6] and in assay [7] was “inactive” in each case. The Potency entry in assay [8], in assay [9], in [10], in assay [12], in assay [13] and in [14] was “inactive” each time. Further, the Potency result in assay [16], in assay [19] and in assay [17] was “inactive” in each case. In addition, in assay [4], the outcome was inactive.
In the case of `O=C(Cn1ccnc1[N+](=O)[O-])NCCO`, the Potency entry in [1], in assay [2], in assay [3], in [6], in assay [18] and in assay [7] was “inactive” throughout. The Potency entry in assay [8], in assay [9], in assay [10], in [11], in assay [13] and in assay [14] was “inactive” each time. Besides, the Potency result in [15], in assay [16], in assay [19] and in [17] was “inactive” each time. Further, the result in assay [4] was inactive.
On to `COc1cccc(-c2ccc(/C=C\CN3CCCCCC3)cc2Cl)c1`, for which the Potency in assay [1] is 38.4 µM (active); in [7], 40.6 µM (active); in assay [12] it was 0.836 µM (active). For the same compound, the Potency entry in assay [2], in assay [3], in [6], in [18], in [8] and in assay [9] was “inactive” each time. In addition, the Potency result in assay [10], in [13] and in [16] was “inactive” each time. Besides, the result in [4] was inactive.
For the compound `O=C(CCCl)NCc1ccccc1`, the Potency result in [1], in assay [2], in assay [3], in assay [5], in assay [6] and in [18] was “inactive” throughout. Besides, the Potency result in [7], in [8], in assay [9], in assay [10], in assay [11] and in assay [12] was “inactive” each time. The Potency result in [13], in assay [14], in [15], in assay [16], in assay [19] and in assay [17] was “inactive” throughout. The result in [20] was inactive.
Consider `CCOC(=O)[C@H](CCc1ccccc1)N[C@H]1CS[C@H](c2cccs2)CN(CC(=O)O)C1=O`, for which the Potency entry in assay [1], in [2], in assay [3], in assay [5], in [6] and in assay [18] was “inactive” in each case. The Potency entry in assay [7], in [8], in [9], in assay [10], in [11] and in assay [12] was “inactive” throughout. The Potency entry in [13], in [14], in assay [15], in assay [16] and in assay [17] was “inactive” in each case. Also, the result in assay [20] was inactive.
Consider `CCCCC1CCCCC(=O)O1` (configuration not stated), for which the Potency result in assay [1], in assay [2], in [3], in [6], in [18] and in assay [7] was “inactive” in each case. In addition, the Potency result in [8], in assay [9], in [10], in assay [11], in [12] and in assay [13] was “inactive” in each case. Moreover, the Potency entry in [15], in assay [16], in [19] and in assay [17] was “inactive” each time. In assay [4], the outcome was inactive.
